Experimental data taken from PubChem BioAssay (NCATS).
Unmarked numbers belong to inactive results. Inconclusive results are not listed. Entries that show only a call come without a potency. Active and inactive are the calls of the source. Unless noted, calls come from the whole dose curve; as a rule, active = well fitted curve in the direction sought with a large enough effect; inconclusive = small, poorly fitted or top-dose-only effect, or another doubt; inactive = no such curve, though single readings can be large; an effect the other way counts as inactive or inconclusive.

How the values were obtained:
[1] = biological target: T1, Hexokinase-4 (Homo sapiens) + Glucokinase regulatory protein (Homo sapiens) (UniProt P35557+Q14397); assay: qHTS assay for inhibitors of recombinant human GCK-GKRP interaction: Diaphorase-coupled assay (AID 743205)
Summary of the method: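 GST-GCK (10 nM) with FLAG-GKRP (10 nM), 5 mM glucose and 0.4 mM ATP in pH 7.6 Hepes; compounds preincubated 20 min with substrate. G6PDH/diaphorase coupling converts resazurin to resorufin, read kinetically (ex 525/em 590 nm) for 30 min.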

[2] = biological target: T1, Hexokinase-4 (Homo sapiens) + Glucokinase regulatory protein (Homo sapiens); assay: qHTS assay for inhibitors of recombinant human GCK-GKRP interaction: ADP-Glo assay (AID 743206)
Summary of the method: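 GST-GCK and FLAG-GKRP (15 nM each in the dispensed mix, with 2 uM S6P) react with 0.4 mM ATP and 5 mM glucose (final) in Hepes pH 7.6 for 60 min at room temperature. ADP is measured by ADP-Glo luminescence.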

[3] = biological target: T1, Hexokinase-4 (Homo sapiens) + Glucokinase regulatory protein (Homo sapiens); assay: qHTS assay for inhibitors of recombinant human GCK-GKRP interaction: HTRF assay (AID 743207)
Summary of the method: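 GST-GCK and FLAG-GKRP (5 nM each) were combined with 2 uM S6P in pH 7.1 Hepes/MgCl2/KCl/DTT buffer, then compound and anti-FLAG XL665/anti-GST K antibodies were added. After 60 min at room temperature, HTRF 665/615 nm emission was read.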

[4] = qHTS Assay for Identifying Gametocytocidal Compounds (AID 743244);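 note: actives lower the fluorescent signal which means gametocytes are killed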; conditions: P. falciparum 3D7 stage III-V gametocytes, alamarBlue, 72 h; max response: active compounds read low
Summary of the method: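 P. falciparum 3D7 stage III–V gametocytes (20,000 cells/well) were exposed to compounds for 72 h at 37 °C, 5% CO2. AlamarBlue was then added for 24 h; decreased resorufin fluorescence (Ex 525/Em 598 nm) indicated loss of viability.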

[5] = qHTS assay for measurement of the activity of small molecule inhibitors on Zika virus induced Caspase-3 activity in human iPSC derived neural progenitor cells (hNPCs) (AID 1224857); note: nearly all actives have a fitted effect of over 65% in size
Summary of the method: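 hNPCs seeded 350 cells/well, cultured 16–20 h; compounds added 1 h before ZIKV (2 FFU/cell), 37 C 6 h. Caspase-Glo 3/7 luminescence after 30 min RT; % inhibition from induction scaled to uninfected (0%) and infected (100%) wells.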

[6] = qHTS assay for measurement of the activity of small molecule inhibitors on Zika virus induced Caspase-3 activity in human astrocytoma cells (AID 1224859)
Summary of the method: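 Luminescence read-out (Caspase-Glo 3/7, 30 min RT) of caspase activity in SNB-19 cells infected 6 h with ZIKV, 2 FFU/cell, after 1 h compound pretreatment; % inhibition from induction normalised to uninfected (0%) and infected (100%) wells.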

[7] = Natriuretic polypeptide receptor (hNpr1) antagonism - Pilot counterscreen GloSensor control cell line (AID 1347045; calls by dose curve; note: potency is the fitted concentration of half-maximal effect)
Summary of the method: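 This counterscreen uses HEK293 cells expressing the GIP/pGS-40F cGMP biosensor. Compound-treated cells are challenged with 50 uM sodium nitroprusside, and the luciferase signal is compared before and after stimulation.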

[8] = biological target: Atrial natriuretic peptide receptor 1 (Homo sapiens) (UniProt P16066); assay: Natriuretic polypeptide receptor (hNpr1) antagonism - Pilot screen (AID 1347049; calls by dose curve;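 note: agonist-evoked cGMP luminescence read 20 min after hNppA addition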; note: potency is the fitted concentration of half-maximal effect)
Summary of the method: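 HEK293 cells co-expressing hNpr1 and the GloSensor pGS-40F cGMP luciferase sensor were preloaded with 2% GloSensor reagent for 2 h. Compounds were added for 30 min at room temperature, then cells were stimulated with 0.1 nM hNppA for 20 min before luminescence readout.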

[9] = biological target: Atrial natriuretic peptide receptor 2 (Homo sapiens) (UniProt P20594); assay: Natriuretic polypeptide receptor (hNpr2) antagonism - Pilot subtype selectivity assay (AID 1347050; calls by dose curve; note: potency is the fitted concentration of half-maximal effect)
Summary of the method: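 cGMP-sensor HEK293/hNpr2 cells; 2% GloSensor reagent 2 h RT; compounds 30 min; baseline luminescence read; 1 nM hNppC agonist 20 min RT; final luminescence read by CCD camera. Antagonism = reduced post-agonist signal.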

T1 sequence (P35557 whole entry, looked up): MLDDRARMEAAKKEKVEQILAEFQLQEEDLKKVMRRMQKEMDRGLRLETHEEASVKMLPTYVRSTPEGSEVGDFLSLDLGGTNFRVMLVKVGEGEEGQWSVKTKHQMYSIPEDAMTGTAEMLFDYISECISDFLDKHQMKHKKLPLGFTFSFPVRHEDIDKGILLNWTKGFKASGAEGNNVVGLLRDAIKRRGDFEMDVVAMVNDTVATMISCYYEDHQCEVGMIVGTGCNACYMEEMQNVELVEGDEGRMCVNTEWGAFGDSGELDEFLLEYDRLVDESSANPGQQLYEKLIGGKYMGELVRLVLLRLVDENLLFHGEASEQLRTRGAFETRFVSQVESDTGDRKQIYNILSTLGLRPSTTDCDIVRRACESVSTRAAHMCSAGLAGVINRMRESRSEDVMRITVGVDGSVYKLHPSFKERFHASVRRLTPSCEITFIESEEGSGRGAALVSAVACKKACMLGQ
T1 sequence (Q14397 whole entry, looked up): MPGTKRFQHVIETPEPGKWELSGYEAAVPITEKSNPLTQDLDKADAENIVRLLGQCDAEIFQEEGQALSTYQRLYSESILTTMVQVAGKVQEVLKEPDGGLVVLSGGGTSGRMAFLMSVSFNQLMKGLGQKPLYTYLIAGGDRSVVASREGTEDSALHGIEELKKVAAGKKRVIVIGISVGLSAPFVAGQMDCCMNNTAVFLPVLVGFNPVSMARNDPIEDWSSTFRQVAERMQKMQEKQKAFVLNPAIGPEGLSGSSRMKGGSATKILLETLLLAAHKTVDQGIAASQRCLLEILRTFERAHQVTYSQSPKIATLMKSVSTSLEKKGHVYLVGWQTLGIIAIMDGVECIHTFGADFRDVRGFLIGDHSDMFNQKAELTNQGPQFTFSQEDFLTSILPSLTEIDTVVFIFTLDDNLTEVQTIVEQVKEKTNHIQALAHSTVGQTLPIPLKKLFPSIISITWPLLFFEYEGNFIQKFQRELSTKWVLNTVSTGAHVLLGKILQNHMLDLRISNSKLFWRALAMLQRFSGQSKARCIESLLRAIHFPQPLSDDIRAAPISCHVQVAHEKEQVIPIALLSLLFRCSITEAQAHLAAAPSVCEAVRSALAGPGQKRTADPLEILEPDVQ
Chain of Atrial natriuretic peptide receptor 1 (Homo sapiens) (P16066 whole entry, looked up): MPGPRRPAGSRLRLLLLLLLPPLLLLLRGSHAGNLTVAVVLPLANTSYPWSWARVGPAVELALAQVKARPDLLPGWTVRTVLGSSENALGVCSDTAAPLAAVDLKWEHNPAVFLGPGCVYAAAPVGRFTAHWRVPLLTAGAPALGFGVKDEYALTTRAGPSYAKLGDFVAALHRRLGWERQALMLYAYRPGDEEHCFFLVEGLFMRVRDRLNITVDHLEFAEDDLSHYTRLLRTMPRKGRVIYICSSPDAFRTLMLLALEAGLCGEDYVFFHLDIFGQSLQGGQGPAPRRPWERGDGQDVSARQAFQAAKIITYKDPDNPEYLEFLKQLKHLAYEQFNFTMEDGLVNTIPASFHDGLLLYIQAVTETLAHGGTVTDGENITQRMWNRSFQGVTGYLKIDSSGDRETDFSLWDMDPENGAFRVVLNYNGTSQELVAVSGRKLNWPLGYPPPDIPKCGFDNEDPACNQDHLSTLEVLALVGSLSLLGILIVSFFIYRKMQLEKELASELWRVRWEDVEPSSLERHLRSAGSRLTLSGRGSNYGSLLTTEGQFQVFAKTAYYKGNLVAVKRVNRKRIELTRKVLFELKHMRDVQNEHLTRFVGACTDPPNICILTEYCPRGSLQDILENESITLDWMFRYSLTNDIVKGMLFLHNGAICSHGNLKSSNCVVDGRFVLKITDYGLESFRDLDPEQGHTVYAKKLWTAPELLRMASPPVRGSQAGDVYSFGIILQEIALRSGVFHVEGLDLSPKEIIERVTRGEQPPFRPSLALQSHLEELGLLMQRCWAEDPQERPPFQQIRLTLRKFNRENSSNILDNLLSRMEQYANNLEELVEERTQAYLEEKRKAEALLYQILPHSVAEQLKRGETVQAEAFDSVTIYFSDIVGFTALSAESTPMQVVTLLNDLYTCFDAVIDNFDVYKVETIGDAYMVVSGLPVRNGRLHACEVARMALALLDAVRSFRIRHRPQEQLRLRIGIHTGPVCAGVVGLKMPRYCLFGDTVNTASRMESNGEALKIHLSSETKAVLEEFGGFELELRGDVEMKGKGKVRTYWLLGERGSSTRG
Chain of Atrial natriuretic peptide receptor 2 (Homo sapiens) (P20594 whole entry, looked up): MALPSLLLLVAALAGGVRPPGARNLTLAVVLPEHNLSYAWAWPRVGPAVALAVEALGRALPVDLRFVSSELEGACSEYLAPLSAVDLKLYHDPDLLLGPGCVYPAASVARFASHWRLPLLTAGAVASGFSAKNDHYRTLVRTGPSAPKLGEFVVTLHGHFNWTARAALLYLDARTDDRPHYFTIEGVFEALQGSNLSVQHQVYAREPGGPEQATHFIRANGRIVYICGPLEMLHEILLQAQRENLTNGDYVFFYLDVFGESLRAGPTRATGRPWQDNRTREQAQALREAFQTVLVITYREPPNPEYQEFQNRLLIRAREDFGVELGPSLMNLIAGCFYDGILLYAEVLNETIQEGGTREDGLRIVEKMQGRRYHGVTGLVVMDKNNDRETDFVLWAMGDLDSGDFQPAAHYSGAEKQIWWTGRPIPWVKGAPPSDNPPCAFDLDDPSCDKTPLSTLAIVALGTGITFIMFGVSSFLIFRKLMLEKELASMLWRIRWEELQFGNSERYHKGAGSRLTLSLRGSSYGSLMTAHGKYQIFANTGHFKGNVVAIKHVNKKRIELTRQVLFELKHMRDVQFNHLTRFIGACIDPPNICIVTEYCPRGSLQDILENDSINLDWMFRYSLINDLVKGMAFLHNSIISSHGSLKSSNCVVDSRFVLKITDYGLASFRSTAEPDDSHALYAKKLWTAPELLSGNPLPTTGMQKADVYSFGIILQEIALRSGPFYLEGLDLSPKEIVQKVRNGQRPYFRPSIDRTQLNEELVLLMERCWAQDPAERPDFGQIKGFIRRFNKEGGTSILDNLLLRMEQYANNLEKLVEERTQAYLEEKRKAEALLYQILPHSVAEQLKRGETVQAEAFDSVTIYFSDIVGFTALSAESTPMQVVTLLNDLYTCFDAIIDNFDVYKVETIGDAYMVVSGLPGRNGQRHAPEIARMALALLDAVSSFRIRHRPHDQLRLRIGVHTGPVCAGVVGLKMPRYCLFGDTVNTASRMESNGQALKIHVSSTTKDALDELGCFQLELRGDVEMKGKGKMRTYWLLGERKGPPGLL

Nc1ncnc2c1nc(Sc1ccc(Cl)cc1)n2[C@H]1OC2COP(=O)(O)O[C@@H]2C1O (some centres undefined)
Potency [1]: inactive
Potency [2]: inactive
Potency [3]: inactive
max response [4]: 39.2%
Potency [5]: inactive
Potency [6]: inactive
Potency [7]: inactive
Potency [8]: inactive
Potency [9]: inactive

NCC(O)C1CCCCCCC1 (centres undefined)
Potency [1]: inactive
Potency [2]: inactive
Potency [3]: inactive
max response [4]: 18.9%
Potency [5]: inactive
Potency [6]: inactive
Potency [7]: inactive
Potency [8]: inactive
Potency [9]: inactive

NC(N)=NC(N)=Nc1cccc(Cl)c1
Potency [1]: inactive
Potency [2]: inactive
Potency [3]: inactive
max response [4]: 35.4%
Potency [5]: inactive
Potency [6]: inactive
Potency [7]: inactive
Potency [8]: inactive
Potency [9]: inactive

CCCCCC(O)CCCC(=O)O (centres undefined)
Potency [1]: inactive
Potency [2]: inactive
Potency [3]: inactive
max response [4]: -4.98%
Potency [5]: inactive
Potency [6]: inactive
Potency [7]: inactive
Potency [8]: inactive
Potency [9]: inactive

COc1ccccc1N1CCN(CCN(C(=O)c2ccc(F)cc2)c2ccccn2)CC1
Potency [1]: inactive
Potency [2]: inactive
Potency [3]: inactive
max response [4]: 23.7%
Potency [5]: inactive
Potency [6]: inactive
Potency [7]: inactive
Potency [8]: inactive
Potency [9]: inactive

Nc1ccc(CCNc2ncnc3c2ncn3C2OC(CO)C(O)C2O)cc1 (centres undefined)
Potency [1]: inactive
Potency [2]: inactive
Potency [3]: inactive
max response [4]: 12.3%
Potency [5]: inactive
Potency [6]: inactive
Potency [7]: inactive
Potency [8]: inactive
Potency [9]: inactive

CC(O)C(O)[C@H]1CNc2nc(N)[nH]c(=O)c2N1 (some centres undefined)
Potency [1]: inactive
Potency [2]: inactive
Potency [3]: inactive
max response [4]: 8.13%
Potency [5]: inactive
Potency [6]: inactive
Potency [7]: inactive
Potency [8]: inactive
Potency [9]: inactive

CNc1cc(NS(=O)(=O)c2ccc(N)cc2)nc(NC)n1
Potency [1]: inactive
Potency [2]: inactive
Potency [3]: inactive
Potency [5]: inactive
Potency [6]: inactive
Potency [7]: inactive
Potency [8]: inactive
Potency [9]: inactive

Cn1c(=O)c2[nH]c(C3CCCC3)nc2n(C)c1=O
Potency [1]: inactive
Potency [2]: inactive
Potency [3]: inactive
max response [4]: 9.69%
Potency [5]: inactive
Potency [6]: inactive
Potency [7]: inactive
Potency [8]: inactive
Potency [9]: inactive

O=C(c1ccc2c(c1)OCCO2)N1CCCCC1
Potency [1]: inactive
Potency [2]: inactive
Potency [3]: inactive
max response [4]: 22.1%
Potency [5]: inactive
Potency [6]: inactive
Potency [7]: inactive
Potency [8]: inactive
Potency [9]: inactive

COc1cc(/C=C(\C#N)C(=O)Nc2nnc(C(F)(F)F)s2)ccc1OCc1ccc(C(F)(F)F)cc1C(F)(F)F
Potency [1]: inactive
Potency [2]: inactive
Potency [3]: inactive
max response [4]: 5.8%
Potency [5]: inactive
Potency [6]: inactive
Potency [7]: 14.7 µM (active)
Potency [8]: 23.9 µM (active)
Potency [9]: 16.5 µM (active)

CCCN(CCc1ccccc1)C1CCc2c(O)cccc2C1 (centres undefined)
Potency [1]: inactive
Potency [2]: inactive
Potency [3]: inactive
Potency [5]: inactive
Potency [6]: inactive
Potency [7]: inactive
Potency [8]: inactive
Potency [9]: inactive

Oc1cc2c(cc1O)C(c1ccccc1)CNCC2 (centres undefined)
Potency [1]: inactive
Potency [2]: inactive
Potency [3]: inactive
max response [4]: 20.1%
Potency [5]: inactive
Potency [6]: inactive
Potency [7]: inactive
Potency [8]: inactive
Potency [9]: inactive

O=C1NC(=O)c2cc(Nc3ccccc3)c(Nc3ccccc3)cc21
Potency [1]: inactive
Potency [2]: inactive
Potency [3]: inactive
max response [4]: 5.21%
Potency [5]: inactive
Potency [6]: inactive
Potency [7]: inactive
Potency [8]: inactive
Potency [9]: inactive

COc1ccccc1N1CCN(CCCCNC(=O)c2ccc3ccccc3c2)CC1
Potency [1]: inactive
Potency [2]: inactive
Potency [3]: inactive
max response [4]: 17.6%
Potency [5]: inactive
Potency [6]: inactive
Potency [7]: inactive
Potency [8]: inactive
Potency [9]: inactive

N[C@@H](Cc1ccc(O)c(I)c1)C(=O)O
Potency [1]: inactive
Potency [2]: inactive
Potency [3]: inactive
max response [4]: 31.3%
Potency [5]: inactive
Potency [6]: inactive
Potency [7]: inactive
Potency [8]: inactive
Potency [9]: inactive

COc1cc2c(CCNC(C)=O)c[nH]c2cc1O
Potency [1]: inactive
Potency [2]: inactive
Potency [3]: inactive
max response [4]: 18.4%
Potency [5]: inactive
Potency [6]: inactive
Potency [7]: inactive
Potency [8]: inactive
Potency [9]: inactive

COC(=O)[C@H](NC(=O)c1cc(-c2ccccc2)nc2ccccc12)c1ccccc1
Potency [1]: inactive
Potency [2]: inactive
Potency [3]: inactive
max response [4]: 9.97%
Potency [5]: inactive
Potency [6]: inactive
Potency [7]: inactive
Potency [8]: inactive
Potency [9]: inactive

c1ccc2c(c1)CC(N1CCN(c3cccc4c3OCCO4)CC1)C2
Potency [1]: inactive
Potency [2]: inactive
Potency [3]: inactive
max response [4]: 9.97%
Potency [5]: inactive
Potency [6]: inactive
Potency [7]: inactive
Potency [8]: inactive
Potency [9]: inactive
